Measured values: patent publication US20210230599, “STEM-LOOP COMPOSITIONS AND METHODS FOR INHIBITING INTERLEUKIN-8” (VITRISA THERAPEUTICS, INC., published 2021)

molecular target: Interleukin-8 (IL8, CXCL8), C-terminal His-tagged (Homo sapiens, UniProt P10145 SEQ:1-72); test: competition; competition TR-FRET; L1 mutant; settings: tags: C-terminal 6xHis (Sino Biological); ssRNA; 2'-F G, 2'-OMe A/C/U, 5' C6NH2, 3' idT
Procedure: Activity of each of these variants were tested using a time resolved competition TR-FRET assay in which the labeled parent Aptamer 3 was competed with increasing concentrations of unlabeled variants for binding to IL8 (FIG. 14). Briefly, 2-fold dilutions of thermally equilibrated aptamers were made in TR-FRET Buffer (50 mM MOPS, pH 7.4, 125 mM NaCl, 5 mM KCl, 50 μM CHAPS, 0.1 mg/mL BSA, 1 mM CaCl₂, and 1 mM MgCl₂). 5 μL of aptamer or control solution was added to 5 μl mix of 10 nM C-terminal His-tagged-IL8, 60 nM ALEXA FLUOR® 647-labeled Aptamer, and 5 nM anti-His-Eu (Perkin Elmer) in a black wall low volume 384 well plate (Greiner). For control, 5 μl of 1000-fold excess of unlabeled parent aptamer or 5 μl TR-FRET buffer alone was added to the mix of ALEXA FLUOR® 647-labeled aptamer, His-IL8, and anti-His-Eu. The plate was covered with a plate seal and subsequently incubated in the dark for 1 hour at room temperature. The plate was read on a Biotek CYTATION™ 5 plate reader. Samples were excited at 330 nm and fluorescent values were collected at 665 nm. Data analysis was performed by subtracting the background value and plotting as percent inhibition, normalized to baseline in the absence of competitor. The values were fit by [Inhibitor] vs. response—Variable slope (four parameters) using GraphPad Prism Version 7.0 and then normalized to aptamer control to obtain an IC₅₀ relative to parent aptamer. Data is presented as log values of relative IC₅₀.
To confirm the sequence conservation of this loop, variants of Aptamer 32 were made (4 base pair S1 version of parent Aptamer 8) where each position of L1 was individually replaced with the other 3 bases and tested for binding in the competition TR-FRET assay.

Binding signal, > 10 fold worse than Aptamer 8:
CGGUGGAAAAUGUGAGAUGGGUUGCCG, CGGUGGGGAAUGUGAGAUGGGUUGCCG, CGGUGCGAAAUGUGAGAUGGGUUGCCG, CGGUGUGAAAUGUGAGAUGGGUUGCCG, CGGUGGGUAAUGUGAGAUGGGUUGCCG, CGGUCGGAAAUGUGAGAUGGGUUGCCG, CGGUGGCAAAUGUGAGAUGGGUUGCCG, CGGUUGGAAAUGUGAGAUGGGUUGCCG, CGGUGGUAAAUGUGAGAUGGGUUGCCG, CGGUAGGAAAUGUGAGAUGGGUUGCCG, CGGUGGGCAAUGUGAGAUGGGUUGCCG, CGGUGAGAAAUGUGAGAUGGGUUGCCG
